Screening data (PubChem)
Rows were chosen to be rich in hits. Some 4.8% of all compounds tested hit in one or more screens of this group.
TGFb inhibitor: inhibitors of TGF-b signaling; HepG2 CAGA-GFP TGF-b/SMAD3 reporter, GFP fluorescence, 18 h; TGF-beta stimulated, 500 pg/mL final; Potency, µM (top dose mostly 46.1 µM), without a hit: at the top dose activity, negative = inhibition, hits mostly inhibitors; 410,000 compounds, 1.2% hits; AID 588855; note: potency is the fitted concentration of half-maximal effect; % is set by controls: 0 for no effect and ±100 for the full control effect; nearly all actives have a fitted effect of over 65% in size
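Cell-based qHTS in HEPG2 carrying a CAGA-GFP Smad reporter; compounds added before 500 pg/mL final TGF-beta, 18 h incubation at 37 degrees C, GFP fluorescence quantified per cell by imaging cytometry.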
ATXN viability: reduces viability in counter-screen for ATXN expression inhibitors; Potency, µM (doses to about 56.7 µM), usual class: cytotoxic; S2 cells (HEK-293 line with an ATXN2-luciferase reporter) viability, CellTiter-Fluor protease fluorescence, 24 h; 400,000 compounds, 0.49% hits; note: potency is the fitted concentration of half-maximal effect; nearly all actives have a fitted effect of over 40% in size
DRD3 antagonist: D3 dopamine receptor (human) antagonism; P35462; D3R cells, DiscoveRx beta-arrestin luminescence, antagonist mode; active compounds read low; max response, negative = inhibition, %; 360,000 compounds, 2.5% hits; AID 652054; in the data active = max response below about -50%; inconclusive = no clear call, values can overlap the other calls; note: % is set by controls: 0 for no effect and ±100 for the full control effect
Target sequence (P35462 whole entry, looked up): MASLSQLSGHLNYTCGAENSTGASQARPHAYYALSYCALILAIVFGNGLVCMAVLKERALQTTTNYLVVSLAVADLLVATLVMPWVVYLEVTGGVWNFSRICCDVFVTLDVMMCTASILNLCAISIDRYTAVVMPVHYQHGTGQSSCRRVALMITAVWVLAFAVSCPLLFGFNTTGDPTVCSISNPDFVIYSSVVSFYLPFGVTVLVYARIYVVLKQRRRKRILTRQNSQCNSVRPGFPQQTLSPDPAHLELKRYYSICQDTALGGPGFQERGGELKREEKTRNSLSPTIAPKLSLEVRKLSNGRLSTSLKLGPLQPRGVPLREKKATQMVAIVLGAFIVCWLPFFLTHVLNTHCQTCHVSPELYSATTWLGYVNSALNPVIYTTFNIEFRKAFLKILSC
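Cells plated overnight at 1500 cells/well, then exposed to library compounds with dopamine controls for 90 minutes at 37 degrees C. DiscoveRx reagent added for 30–60 minutes at room temperature; luminescence read, quantitative HTS format.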
ATXN2 expr inh: inhibitors of ATXN2 expression | HEK-293 ATXN2-luciferase reporter, luminescence, 24 h | Potency, µM (top dose mostly 57 µM), inactives show at the top dose activity change, negative = inhibition, usual class: inhibitors | 360,000 compounds, 0.72% hits; note: potency is the fitted concentration of half-maximal effect; % is set by controls: 0 for no effect and ±100 for the full control effect; nearly all actives have a fitted effect of over 55% in size
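ATXN2-luciferase reporter cells (luciferase flanked by upstream and downstream ATXN2 gene portions) were treated 24 h at 37 °C with compounds at up to 57 uM. SteadyGlo luminescence gave expression; GF-AFC fluorescence gave viability.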
HepG2 tox: HepG2 cytotoxicity, counter-screen for TGF-b inhibitors. HepG2 CAGA-GFP viability, ATP luminescence, 18 h. Potency, µM (series often up to 46.1 µM), inactives show at the highest dose activity change, negative = cytotoxicity, usual class: cytotoxic. 410,000 compounds, 0.76% hits; note: potency is the fitted concentration of half-maximal effect
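CellTiter-Glo luminescence gave cytotoxicity after 18 hours at 37 degrees C. The cells were HepG2 CAGA-GFP in 1% FBS DMEM, stimulated with 500 pg/mL TGF-beta after compound addition. %Activity was normalised to no-cell wells (complete cell-killing) and DMSO (no toxicity), and curves were fitted and classified.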
D3 ag: D3 dopamine receptor (human) agonism; max activation, %; 410,000 compounds, 0.58% hits; P35462; D3R DiscoveRx beta-arrestin cells, luminescence, 90 min; in the data active = max activation above about 30%; note: 0% is about no effect
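Agonist mode: compounds and dopamine controls were applied to plated cells for 90 min at 37 degrees C after an overnight attachment at 1500 cells/well. Luminescent read-out followed 30 - 60 minutes at room temperature with DiscoveRx detection reagent.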
* marks the source's active call; other numbers are inactive results; ! = not confirmed by another sample. Unless noted, calls come from the whole dose curve; as a rule, active = well fitted curve in the direction sought with a large enough effect; inconclusive = small, poorly fitted or top-dose-only effect, or another doubt; inactive = no such curve, though single readings can be large; an effect the other way counts as inactive or inconclusive.

For CCOC(=O)C1=C(Cn2cnc3ccccc32)NC(=O)NC1c1cc(C)ccc1C (stereo not given) the results were TGFb inhibitor inconclusive, ATXN viability 32µM*, DRD3 antagonist 19, ATXN2 expr inh inconclusive, HepG2 tox -27% and D3 ag 34*.
Screening CCC(C)S(=O)(=O)c1oc(-c2cccs2)nc1S(=O)(=O)c1ccccc1 (stereo not given) returned TGFb inhibitor 1.1µM*, HepG2 tox 2µM* and D3 ag -15.
Screening COc1ccc(/C=C/C(=O)NC(=S)N2CCOCC2)cc1 returned TGFb inhibitor -2%, ATXN viability inactive, DRD3 antagonist -11, ATXN2 expr inh 46%, HepG2 tox 2% and D3 ag 0.
For CCN(CC)c1ccc(N=Cc2ccccc2[N+](=O)[O-])cc1 the results were TGFb inhibitor inconclusive, ATXN viability inconclusive, DRD3 antagonist -11, ATXN2 expr inh inconclusive, HepG2 tox 8.9µM* and D3 ag -8.
Screening O=S(=O)(Nc1nc2ccccc2nc1Cl)c1ccc(Cl)cc1 returned TGFb inhibitor 13µM*, DRD3 antagonist 25, ATXN2 expr inh -16%, HepG2 tox -43% and D3 ag 8.
`Cc1cccc(C(=O)NC2CC3CCCC(C2)N3Cc2ccccc2)c1` (stereo not given) gave TGFb inhibitor -10%, ATXN viability inactive, DRD3 antagonist -112*, ATXN2 expr inh -16%, HepG2 tox -24% and D3 ag -30.
`Cc1ccc2oc(-c3ccc(C)c(NC(=O)COc4ccc(Cl)cc4)c3)nc2c1` gave TGFb inhibitor 5% and HepG2 tox -10%.
COc1ccc(N2CCN(c3nc(NCCc4ccc(OC)c(OC)c4)nc(OC)n3)CC2)cc1 was read as TGFb inhibitor inconclusive, ATXN viability inconclusive, DRD3 antagonist 58, ATXN2 expr inh 28µM*, HepG2 tox -72% and D3 ag 38*.
For CCOC(=O)N1CCN(CC(O)c2ccc3cc[nH]c3c2)CC1 (stereo not given) the results were TGFb inhibitor 5%, ATXN viability inactive, DRD3 antagonist 5, ATXN2 expr inh -8%, HepG2 tox 4% and D3 ag 3.
`N#Cc1cc2c(nc1SCc1ccncc1)CCC2` gave TGFb inhibitor 13µM*, ATXN viability inactive, DRD3 antagonist -13, ATXN2 expr inh 27%, HepG2 tox -39% and D3 ag -6.
Screening Nc1c(-c2nc(-c3cccs3)no2)nnn1-c1cccc(Cl)c1 returned TGFb inhibitor -3%, ATXN viability inactive, ATXN2 expr inh 10%, HepG2 tox -1% and D3 ag -2.
Cc1csc2ncnc(NC3CCN(Cc4ccccc4)CC3)c12 was read as TGFb inhibitor 0%, ATXN viability inactive, DRD3 antagonist -90*, ATXN2 expr inh inconclusive, HepG2 tox -4% and D3 ag -14.
Screening Cc1cc(C2CCCCC2)n(O)c(=O)c1 returned TGFb inhibitor inconclusive, ATXN viability 20µM*!, DRD3 antagonist 45, ATXN2 expr inh 18µM*, HepG2 tox -24% and D3 ag 46*!.
COc1ccc(N(C(=O)c2ccc(Cl)cc2)S(=O)(=O)c2ccc(C)cc2)cc1 was read as TGFb inhibitor 12%, ATXN viability inactive, ATXN2 expr inh -28%, HepG2 tox -7% and D3 ag 9.
COc1ccc(/C=C/C(=O)Nc2ccc(OC)nc2)cc1 was read as TGFb inhibitor 1%, ATXN viability inconclusive, DRD3 antagonist 3, ATXN2 expr inh -12%, HepG2 tox -24% and D3 ag 8.
`C#C[C@]1(O)CC[C@H]2[C@H]3CCc4cc(OC)ccc4[C@H]3CC[C@@]21C` gave ATXN2 expr inh -1%.
COc1ccc(-n2cc(C(=O)NC(C)c3ccccc3)c3ccccc3c2=O)cc1 (stereo not given) was read as TGFb inhibitor inconclusive, HepG2 tox -27% and D3 ag 4.
`Cc1c(CN2CCC(C(=O)Nc3cccc(-c4cccc(Cl)c4)c3)CC2)cnn1C` gave TGFb inhibitor inconclusive, ATXN viability inconclusive, DRD3 antagonist -19, HepG2 tox -95% and D3 ag -4.
`N#Cc1cn(CC(=O)N2CCc3ccccc3C2)c2ccccc12` gave TGFb inhibitor -8%, ATXN viability inactive, DRD3 antagonist -53*, ATXN2 expr inh -10%, HepG2 tox -15% and D3 ag -10.
CCOc1ccc(-n2c(C)nc3cc(C(=O)NCCC4=CCCCC4)ccc32)cc1 was read as TGFb inhibitor 18µM*, ATXN viability inactive, ATXN2 expr inh 2%, HepG2 tox -31% and D3 ag -11.
`CC(C)C[C@H]1CNC(=O)C(=O)N1CC1CCN(CCc2ccccc2)CC1` gave TGFb inhibitor -17%, ATXN viability inactive, DRD3 antagonist -76*, ATXN2 expr inh -2%, HepG2 tox -6% and D3 ag -14.
Screening O=[N+]([O-])c1cc(CN2CCN(c3ccccc3)CC2)c(O)c2ncccc12 returned TGFb inhibitor inconclusive, ATXN viability inconclusive, DRD3 antagonist -109*, ATXN2 expr inh inconclusive, HepG2 tox -27% and D3 ag -43.
`N#Cc1cc2c(nc1SCc1ccccc1)CCC2` gave TGFb inhibitor -6%, ATXN viability inactive, DRD3 antagonist -2, ATXN2 expr inh -3%, HepG2 tox -33% and D3 ag -4.
For COc1ccc(C(NC(=O)C2CCN(CCCOc3ccccc3)CC2)c2ccccn2)cc1 (stereo not given) the results were TGFb inhibitor 11%, ATXN viability inactive, DRD3 antagonist -110*, ATXN2 expr inh -3%, HepG2 tox -10% and D3 ag -24.
Screening COc1ccc(CN2CC[C@H]3C=CC[C@@H](C(=O)Nc4ccccc4)[C@H]3C2=O)cc1OC returned TGFb inhibitor -13% and HepG2 tox 0%.
For COc1ccccc1Cc1c(-c2ccc(Cl)cc2)nc2c(C)cc(Br)cn12 the results were TGFb inhibitor 14µM*, ATXN viability inconclusive, DRD3 antagonist inconclusive, ATXN2 expr inh inconclusive, HepG2 tox 13µM* and D3 ag -8.
`CC[C@H]1OC(=O)[C@H](C)[C@@H](O[C@H]2C[C@@](C)(OC)[C@@H](O)[C@H](C)O2)[C@H](C)[C@@H](O[C@@H]2O[C@@H](C)C[C@H](N(C)C)[C@@H]2O)[C@](C)(O)C[C@@H](C)C(=O)[C@H](C)[C@@H](O)[C@]1(C)O` gave ATXN2 expr inh -1%.
COc1ccccc1C1CCN(Cc2cccc3ccccc23)CC1 was read as TGFb inhibitor -23%, ATXN viability inactive, DRD3 antagonist -10, ATXN2 expr inh -27%, HepG2 tox -44% and D3 ag -47.
